Test results reported in PubChem BioAssay (EPA / NIEHS).
Activity calls are given as the source filed them. Rule for the calls: active = hit-call score of the fitted dose curve at least 0.9, where 1 is the maximum; inactive = score below 0.9.

read-out: Matrix Metallopeptidase 3 (MMP3), MMP3 (gene 4314); assay: BSK_BF4T_MMP3: BioMAP Diversity Plus: BF4T Assay for Matrix Metallopeptidase 3 (MMP3) Biomarker Activity (AID 2284271); conditions: primary human bronchial epithelial cells with fibroblasts
Experimental: BSK_BF4T is a cell-based, multiplexed-readout assay that uses bronchial epithelial cells and dermal fibroblasts, a human vascular primary cell, with measurements taken at 24 hours after chemical dosing in a microplate: 96-well plate.BSK_BF4T_MMP3 is an assay component measured in the BSK_BF4T assay. It measures MMP-3 antibody related to regulation of gene expression using ELISA technology.Data from the assay component BSK_BF4T_MMP3 was analyzed at the endpoint, BSK_BF4T_MMP3, in the positive analysis fitting direction relative to DMSO as the negative control and baseline of activity. Using a type of binding reporter, gain or loss-of-signal activity can be used to understand protein changes. To generalize the intended target to other relatable targets, this assay endpoint is annotated to the 'protease' intended target family, where the subfamily is 'matrix metalloproteinase'.
The levels of cell surface (or secreted, indicated by the prefix "s") biomarker endpoints were measured by ELISA. Overt cytotoxicity to cells in confluent adherent cultures (all systems other than the BT system) was assessed by measuring total protein levels using sulforhodamine B (SRB) staining in parallel cultures at the time of biomarker measurements, indicated as SRB endpoints. For proliferation assays for adherent cell types, individual cell types are cultured at sub-confluence and relative cell numbers quantified by SRB staining at time points optimized for each system (48 h: 3C and CASM3C systems; 72 h: BT and HDF3CGF systems; 96 h: SAg system). SRB was performed by staining cells with 0.1% SRB after fixation with 10% TCA and reading wells at 560 nm.Viability and proliferation of PBMC (T cells) was quantified by Alamar Blue reduction for the SAg and BT systems. For PBMC viability (referred to as PBMC Cytotoxicity within the assay endpoint names), cells were plated (75,000/well in a 96-well plate) and then chemical samples added for 1 h before addition of activators, SEB and TSST-1 (20 ng/mL final concentration each). Cells were incubated for 90 h. Then, Alamar Blue (20 uL/well) (Invitrogen, Cat DAL1100) was added for 6 h, and the plates were read with a fluorescence microplate reader at 546/580 nm (excitation/emission). For PBMC proliferation, cells were plated and activated as above but incubated for only 16 h prior to addition of Alamar Blue. Plates were read after 6 h.

Q: How did the outcome turn out when `FC(F)=C(F)C(F)(F)C(F)(F)C(F)(F)C(F)(F)C(F)(F)C(F)(F)F` was run?
A: inactive

Q: For `FC(F)C(F)(F)COCC1CO1` (stereo not given), which outcome is on record?
A: inactive

Q: How did the outcome turn out when `O=S(=O)(O)CCC(F)(F)C(F)(F)C(F)(F)C(F)(F)C(F)(F)C(F)(F)F` was run?
A: inactive

Q: With `NCC(F)(F)C(F)(F)C(F)(F)C(F)(F)F` as the molecule, how does the outcome read?
A: inactive

Q: How did the outcome turn out when `O=C(Cl)C(F)(F)C(F)(F)C(F)(F)C(=O)Cl` was run?
A: inactive

Q: With `OCCC(F)(F)C(F)(F)C(F)(F)C(F)(F)F` as the molecule, how does the outcome read?
A: inactive

Q: With `C[Si](C)(C)C(F)(F)C(F)(F)C(F)(F)F` as the molecule, how does the outcome read?
A: inactive

Q: With `FC(F)(F)COC(OCC(F)(F)F)OCC(F)(F)F` as the molecule, how does the outcome read?
A: inactive

Q: Which outcome does the source give for `FC(F)(F)C(F)(F)C(F)(F)C(F)(F)C(F)(F)C(F)(F)I` here?
A: inactive

Q: With `OC(O)(C(F)C(O)(O)C(F)(F)F)C(F)(F)F` as the molecule, how does the outcome read?
A: inactive
